PubChem BioAssay AID651567 (National Center for Advancing Translational Sciences (NCATS), 2012)
The whole screen tested about 1,200 compounds, of which about 10 (0.8%) were called active. Roughly 4% stayed inconclusive and do not appear here. This is one part of a sample in which actives are shown more often than they occur. Unmarked numbers belong to inactive results. Calls follow the shape of the dose curve; as a rule, active = well fitted inhibition curve with a large enough effect; inconclusive = small, poorly fitted or top-dose-only effect; inactive = no such curve, though single readings can be large or run the other way.

Assay: qHTS Assay to Find Inhibitors of Chronic Active B-Cell Receptor Signaling: Hit Validation in OCI-Ly3 Assay
Details: OCI-Ly3 IkB-luciferase reporter, Chroma-Glo luminescence, 4 h; series mostly up to 46.1 µM; activity change, negative = inhibition: at the top concentration
Excerpt: Diffuse large B-cell lymphoma (DLBCL) is the most common category of non-Hodgkin lymphoma, with ~20,000 new cases per year in the United States. DLBCL should be regarded as a collection of different neoplasms. Microarray gene expression analysis has defined two principal types of DLBCL, named for their similarity to normal B cell stages or activation states: a germinal center B-cell (GCB) type, and an activated B-cell (ABC) type. In ABC-DLBCL, a constitutive high-level activity of the NF-kappaB family of transcription factors has been observed (1) and NF-kappaB target genes are more highly expressed in ABC primary tumors than in GCB tumors. Functional studies have shown a constitutive high-level activity of the IkappaB (inhibitor of kappa-B) kinase (IKK) complex. […] Further analysis of DLBCL primary tumors for NF-kappaB target gene expression imply that although CARD11 is required for constitutive IKK activity in all ABC-DLBCL lines, mutations in CARD11 may be the root cause of IKK activation only in lines or tumors with such mutations. In other words, CARD11 mutations may explain NF-kappaB activation in only 10% of ABC-DLBCL cases. […] This process has been termed 'chronic active BCR signaling' (CABS). The goal of this screen is to find small-molecule inhibitors of the CABS pathway found in ABC-DLBCL lines using a cell-based assay that measures IkappaBalpa stability, which has already been extensively validated in the OCI-Ly3 line (PubChem AID:445; REF: 4). […] Hits from the primary screen were tested in this selectivity secondary assay. NIH Molecular Libraries Probe Production Network [MLPCN] NIH Chemical Genomics Center [NCGC] MLPCN Grant: R03 DA031086 PI Name: Dr. R. Eric Davis
Cells were seeded in 1536-well plates at 5000 cells/3ul in IMDM medium containing 0.5% FBS, w/o phenol red, L-glutamine, 25 mM HEPES, 3 mg/ml sodium bicarbonate. After centrifugation for 1 min. at 1000 rpm, 23 nl of compounds or DMSO were delivered to each well using a pin tool. Then 1ul 80ng/ml doxycycline was dispensed into white solid 1536-well plates and the plates were incubated at 37C/5% C02 in a cell incubator for 4 hrs. Then 4 ul Chroma-Glo luminescent substrate mix (Promega) was added to each well. The plate was incubated at R.T. for 10-15 min. The plates were measured on a ViewLux plate reader for green luminescence (540/20 nm filter) and red luminescence (618/8 nm filter). The green and red luminescent signals were corrected for red and green luminescence filter overlap using previously determined filter calibration constants (determined using the procedure outlined in the Promega Technical Manual). The %Activity was determined from the ratio of corrected green/red luminescent values. Green luminescent and ratio %Activity was determined by normalizing to the difference in signal between basal cells (0% Activity) and cells incubated with 10 uM of the proteasome inhibitor MG-132 (100% Activity). Red luminescent %Activity was normalized to the difference between red luminesence in basal cells (0%Activity) and zero luminescence (-100% Activity). Concentration-response curves were fitted to the signals arising from the green luminescence (I-kappa-B-alpha-luciferase fusion; IkB-luc) and the red luminescence (unfused luciferase; luc) as well as the calculated ratio. The concentration-effect curves were then classified based on curve quality (r2), response magnitude and degree of measured activity. Compounds were then categorized based on their concentration-response curves for all three datasets (Ikb-luc, luc and ratio).
% is scaled to controls: 0 for no effect and ±100 for the full control effect; potency is read from the fitted curve at half-maximal effect.

Question: Which “activity change, negative = inhibition” value does the source give for Clc1cncc(Cl)c1N/N=C/c1ccncc1 here?
Answer: The value was -4.45%.

Question: With COc1cc(/C=C/c2ccc3cccc(O)c3n2)cc(OC)c1OC as the compound, how does the “activity change, negative = inhibition” value read?
Answer: Its value is 122%.

Question: Which “activity change, negative = inhibition” value does the source give for COc1ccc(CN2C[C@H]3CCCN3c3cc(Br)ccc3S2(=O)=O)cc1 here?
Answer: The value was -3.64%.

Question: Which “activity change, negative = inhibition” value does the source give for CCCCC[C@H](O)/C=C/[C@@H]1[C@@H](CCCCCCC(=O)O)[C@@H](O)C[C@H]1O here?
Answer: The value was -1.13%.

Question: Which “activity change, negative = inhibition” value does the source give for CCOC(=O)c1ccc(-c2c(-c3cc(OC)c(OC)c(OC)c3)noc2C)cc1F here?
Answer: Its value is -3.94%.

Question: For Cc1ccc2[nH]c(-c3cccc(F)c3)cc(=O)c2c1, which “activity change, negative = inhibition” value is on record?
Answer: The value was -3.54%.

Question: With COc1cc(/C=C\C(=O)OCn2nnc3ccccc3c2=O)cc(OC)c1OC as the compound, how does the “activity change, negative = inhibition” value read?
Answer: The value was -4.34%.

Question: For Cc1noc(C)c1CSc1nc2[nH]ncc2c(=O)n1-c1ccccc1, which “activity change, negative = inhibition” value is on record?
Answer: Its value is -5.84%.

Question: For Cc1cc(C)c(S(=O)(=O)Nc2ccc3c4c(cccc24)CC3)c(C)c1, which “activity change, negative = inhibition” value is on record?
Answer: Its value is -5.19%.

Question: For C=CCn1c(SCC(=O)NCCO)nc2sc(C)c(C)c2c1=O, which “activity change, negative = inhibition” value is on record?
Answer: Its value is -0.853%.

Question: For CCN(CC)c1ccc(-c2nn3c(-c4ccccc4OC)nnc3s2)cc1, which “activity change, negative = inhibition” value is on record?
Answer: Its value is -2.37%.

Question: With COc1ccccc1-c1nnc(Nc2nc3c(OC)cccc3s2)o1 as the compound, how does the “activity change, negative = inhibition” value read?
Answer: Its value is 14.5%.

Question: Which “activity change, negative = inhibition” value does the source give for Cc1ccc(NC(=O)c2ccco2)c([N+](=O)[O-])c1 here?
Answer: Its value is 0.0255%.

Question: With CCCSc1nc(C)c(C(C)=O)cc1C#N as the compound, how does the “activity change, negative = inhibition” value read?
Answer: Its value is -0.455%.

Question: For CC1=Nc2ccccc2/C1=C\c1sc(Nc2ccc(C)cc2)nc1O, which “activity change, negative = inhibition” value is on record?
Answer: Its value is -20.5%.

Question: With COc1ccc(C(=O)/C=C/c2ccc(O)cc2)c2c1CC(O)C(C)(C)O2 (configuration not stated) as the compound, how does the “activity change, negative = inhibition” value read?
Answer: Its value is -0.966%.

Question: Which “activity change, negative = inhibition” value does the source give for CNc1nc(-c2ccc(OC)cc2)c(-c2ccc(OC)cc2)s1 here?
Answer: Its value is -0.769%.

Question: For COc1cc2c(cc1OC)C(c1ccc(OC)c(OC)c1OC)CC(=O)N2 (configuration not stated), which “activity change, negative = inhibition” value is on record?
Answer: The value was -0.252%.

Question: With COc1ccccc1-n1cnc2cc(NCc3cccs3)ccc21 as the compound, how does the “activity change, negative = inhibition” value read?
Answer: The value was 40.4%.

Question: With CC(C)Oc1ccccc1C1CC(=O)Nc2cc3c(cc21)OCCO3 (configuration not stated) as the compound, how does the “activity change, negative = inhibition” value read?
Answer: The value was -4.7%.

Question: For COc1cc(/C=C/c2ccc3cccc(O)c3n2)cc(Br)c1OC, which Potency is on record?
Answer: The Potency was 10.3 µM (active).

Question: For CCc1ccccc1NC(=S)N=Nc1c(O)n(C)c2ccc(S(=O)(=O)N3CCOCC3)cc12, which “activity change, negative = inhibition” value is on record?
Answer: Its value is -9.04%.

Question: With O=c1cc(-c2cccc(F)c2)[nH]c2ccccc12 as the compound, how does the “activity change, negative = inhibition” value read?
Answer: The value was -3.48%.

Question: For Nc1nc(SCc2nc(-c3ccccc3)no2)[nH]c(=O)c1-c1ccccc1, which “activity change, negative = inhibition” value is on record?
Answer: Its value is -0.0938%.

Question: With CSc1nc(SCC(=O)NCc2ccco2)c2c3c(sc2n1)COC(C)(C)C3 as the compound, how does the “activity change, negative = inhibition” value read?
Answer: Its value is -2.6%.

Question: With Cc1onc(-c2ccccc2)c1-c1nc2cc(Cl)ccc2c(=O)o1 as the compound, how does the “activity change, negative = inhibition” value read?
Answer: Its value is -14.1%.

Question: With CCOc1c(Br)cc(CNc2ccc3c(c2)OCCO3)cc1OC as the compound, how does the “activity change, negative = inhibition” value read?
Answer: The value was -4.18%.

Question: For C=CCNc1ncnc2c1ncn2C1OC(CO)C(O)C1O (configuration not stated), which “activity change, negative = inhibition” value is on record?
Answer: Its value is -1.82%.

Question: Which “activity change, negative = inhibition” value does the source give for Fc1ccc(/C=N/NC2=Nc3cccc4cccc2c34)cc1 here?
Answer: Its value is -1.29%.

Question: For CCOc1ccc(Nc2cc(C)nc(-n3nc(C)cc3C)n2)cc1, which “activity change, negative = inhibition” value is on record?
Answer: The value was -3.94%.

Question: For Fc1cccc2sc(Nc3nnc(-c4ccccc4)o3)nc12, which “activity change, negative = inhibition” value is on record?
Answer: The value was 21.3%.

Question: With Cc1cc(C)c(C#N)c(SCc2c(F)cccc2[N+](=O)[O-])n1 as the compound, how does the “activity change, negative = inhibition” value read?
Answer: Its value is -2.3%.

Question: For CC[C@]12c3[nH]c4cc(CCC(=O)N(C)C)ccc4c3CCN1C(=O)[C@@H](CC(=O)NCC13CC4CC(CC(C4)C1)C3)C[C@@H]2C(=O)N1CCN(C(=O)c2ccco2)CC1, which “activity change, negative = inhibition” value is on record?
Answer: Its value is -3.16%.

Question: Which “activity change, negative = inhibition” value does the source give for COc1ccc2c(c1)sc1nc(-c3ccccc3)cn12 here?
Answer: Its value is 16.8%.

Question: With CCOc1ccc2c(c1)C(C)=CC(C)(C)N2S(=O)(=O)c1ccc(NC(C)=O)cc1 as the compound, how does the “activity change, negative = inhibition” value read?
Answer: The value was -3.37%.

Question: For COc1ccc(/C=C/C(=O)Nc2ccc(-n3nncc3-c3ccc(OC)c(OC)c3)cc2)cc1OC, which “activity change, negative = inhibition” value is on record?
Answer: Its value is -1.06%.

Question: For CCCCC[C@H](O)/C=C/C1=C(CCCCCCC(=O)O)C(=O)CC1, which “activity change, negative = inhibition” value is on record?
Answer: Its value is -0.832%.

Question: With Cc1cc(Cl)n2c(nc3cc(F)c(F)cc32)c1C#N as the compound, how does the “activity change, negative = inhibition” value read?
Answer: The value was 0.844%.

Question: Which “activity change, negative = inhibition” value does the source give for COc1ccc(-c2c(C)nn3c(N)c(C#N)cnc23)cc1OC here?
Answer: Its value is 0.123%.

Question: With c1ccc(-c2cc(-c3nnc4n3N=C(c3ccc5ccccc5c3)CS4)[nH]n2)cc1 as the compound, how does the “activity change, negative = inhibition” value read?
Answer: Its value is -4.31%.

Question: Which “activity change, negative = inhibition” value does the source give for COC(=O)[C@@H]1[C@@H](C#N)C2(c3ccccc3-c3ccccc32)N(c2ccc(Cl)cc2)N1C#N here?
Answer: Its value is 0.249%.

Question: Which “activity change, negative = inhibition” value does the source give for Cc1ccc(Nc2nc(-c3c(C)nc4ncccn34)cs2)cc1 here?
Answer: Its value is -13%.

Question: Which “activity change, negative = inhibition” value does the source give for COc1cccc(Nc2sc(C(=O)c3ccc(Cl)cc3)c(N)c2C(=O)NCc2ccc(C)cc2)c1 here?
Answer: Its value is -1.56%.

Question: Which “activity change, negative = inhibition” value does the source give for NC(=S)N=Nc1c(O)n(CCCl)c2ccccc12 here?
Answer: The value was -0.383%.

Question: For CCc1nc2ccccc2c(C(=O)OCc2nc3ccccc3c(=O)[nH]2)c1C, which “activity change, negative = inhibition” value is on record?
Answer: The value was -2.85%.

Question: With COc1cc(Cc2nccc3cc(OC)c(OC)cc23)c(NC(C)=O)cc1OC as the compound, how does the “activity change, negative = inhibition” value read?
Answer: Its value is -0.252%.

Question: With CC1=Nc2cc(C(=O)NCc3ccco3)ccc2Sc2ccc(C)cc21 as the compound, how does the “activity change, negative = inhibition” value read?
Answer: Its value is -2.52%.

Question: Which “activity change, negative = inhibition” value does the source give for Cc1ccc(N=Nc2c(C)[nH]n(C(N)=S)c2=O)cc1 here?
Answer: The value was 0.657%.

Question: Which “activity change, negative = inhibition” value does the source give for Cc1nnc2sc(-c3csc4c3CCCC4)nn12 here?
Answer: The value was -0.641%.

Question: Which “activity change, negative = inhibition” value does the source give for CCN(CC)S(=O)(=O)c1ccc2c(c1)c(=O)c(C(=O)NCCc1ccc(OC)c(OC)c1)cn2C here?
Answer: Its value is -0.826%.

Question: For Cc1ccc(NS(=O)(=O)c2cc(-c3n[nH]c(=O)c4ccccc34)ccc2C)cc1, which “activity change, negative = inhibition” value is on record?
Answer: The value was -3.87%.

Question: Which “activity change, negative = inhibition” value does the source give for Oc1[nH]c2c(Cl)cc(Cl)cc2c1N=NC(=S)NCC1CCCO1 (configuration not stated) here?
Answer: Its value is -26.5%.
